PubChem BioAssay AID1917 (Vanderbilt High Throughput Screening Facility, 2009)
The campaign covered roughly 3,000 compounds. About 1,600 (53%) were called active. Inconclusive results (about 10%) are left out. The set was probably picked from earlier hits. These entries were drawn from the full list. Values without a mark were called inactive.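 The calls were made as follows: active = Flux at 10 µM at least 3 SD below or above vehicle control mean in one or both replicates; inconclusive = no clear call, values can overlap the other calls; inactive = the rest.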

Target: ATP-sensitive inward rectifier potassium channel 1 (Homo sapiens) (UniProt P48048)
Experiment: ROMK channel modulator hit retest, confirmation, cell-based, thallium flux, duplicate, resupplied hits (AID 1917)
Conditions: fluorescence ratio, at 10 µM, active compounds read low

ATP-sensitive inward rectifier potassium channel 1 (Homo sapiens), sequence (P48048 whole entry, looked up): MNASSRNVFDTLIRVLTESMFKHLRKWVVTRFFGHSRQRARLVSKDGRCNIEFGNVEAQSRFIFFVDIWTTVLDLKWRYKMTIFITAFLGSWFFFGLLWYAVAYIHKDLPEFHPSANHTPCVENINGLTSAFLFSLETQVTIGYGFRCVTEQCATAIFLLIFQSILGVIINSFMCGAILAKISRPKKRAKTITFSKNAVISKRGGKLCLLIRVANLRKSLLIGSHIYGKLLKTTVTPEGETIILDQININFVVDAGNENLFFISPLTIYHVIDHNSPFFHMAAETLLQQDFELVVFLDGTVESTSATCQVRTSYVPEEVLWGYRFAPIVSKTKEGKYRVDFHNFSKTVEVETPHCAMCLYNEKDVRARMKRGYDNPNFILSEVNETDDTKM

| Compound | normalized thallium flux (F/F0 slope) |
| --- | --- |
| CCOC(=O)Cc1csc(NC(=O)CSc2ccc(Br)cc2)n1 | 0.0659 (active) |
| O=C(/C=C/c1ccc(Cl)c([N+](=O)[O-])c1)c1ccc(O)cc1 | 0.0498 (active) |
| CCOc1ccc2nc(N3CCCN(C(=O)Nc4ccccc4C)CC3)c(C#N)cc2c1 | 0.0592 (active) |
| CC1CCCN(S(=O)(=O)c2ccc(N(C(=O)c3cnccn3)C(C(=O)NC3CCCCC3)c3cccs3)cc2)C1 (stereo not drawn) | 0.0633 (active) |
| Nc1ccccc1SC(C[N+](=O)[O-])c1ccccc1 (stereo not drawn) | 0.0367 (active) |
| CN1CCN(c2ccc(S(=O)(=O)N3CCCCC3)cc2NC(=O)Cc2ccccc2F)CC1 | 0.0614 (active) |
| Cc1cc(Br)ccc1NC(=O)c1cnc(N2CCN(c3ccccn3)CC2)c2ccccc12 | 0.0609 (active) |
| CCC(C)(C)n1nnnc1C(c1cccs1)N1CCN(c2nc3ccccc3s2)CC1 (stereo not drawn) | 0.0713 |
| CNC(=O)/C(C#N)=C/c1c(F)cccc1Cl | 0.0423 (active) |
| COc1ccc(C2=CC(c3cccc(OC)c3)n3nnnc3N2)cc1 (stereo not drawn) | 0.0704 |
| O=C(Nc1nnc(SCc2ccccc2Cl)s1)c1cccc([N+](=O)[O-])c1 | 0.0638 (active) |
| CC1=C(C(=O)OCc2ccccc2)C(c2ccco2)n2ncnc2N1 (stereo not drawn) | 0.0737 |
| O=[N+]([O-])c1cc(Cl)cc(/C=N/NC(=S)Nc2cc(S(=O)(=O)N3CCOCC3)ccc2Cl)c1O | 0.0856 |
| CCCCc1nc(NCCN)c(C#N)c2c1CSC(C)(C)C2 | 0.0552 (active) |
| CNc1nccc(-c2ccc(Cl)cc2)c1C#N | 0.0744 |
| CC1(C)CCSC(/C=C/c2ccccc2)=N1 | 0.0442 (active) |
| COC(=O)Cn1cc(/C=C/[N+](=O)[O-])c2ccccc21 | 0.0436 (active) |
| CCCS(=O)(=O)N1CCC(C(=O)NCCCN(C)Cc2ccccc2)CC1 | 0.0759 |
| O=C(NCCc1ccc2c(c1)OCCO2)c1cc2ccccc2o1 | 0.0628 (active) |
| Cc1cc(NC(=O)/C=C/C(=O)N(c2ccccc2C)C(C(=O)NC2CCCC2)c2ccc(F)cc2)no1 (stereo not drawn) | 0.0543 (active) |
| Cc1ccc(C(=O)C[n+]2cc(-c3ccccc3)n3c2CCCCC3)cc1 | 0.0564 (active) |
| CN(C)c1ccc(C=C2C(=O)OC3(CCCC3)OC2=O)cc1 | 0.0453 (active) |
| COc1ccc(Cc2nc(-c3ccccn3)no2)cc1OC | 0.0708 |
